# From PubChem BioAssay (NCI)
# About 83,000 compounds went through this panel and 20% of them were active in at least one assay; those are over-represented in the sample as a whole.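 A percent growth of 40 corresponds to 60% growth inhibition; 0 means no net growth; -100 means all cells died. Active threshold: below 10.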 The source made the active and inactive calls.
# System: OVCAR-8 ovarian
# Assay: NCI-60 one-dose screen, 48 h (100 = growth as untreated, 0 = no growth, -100 = all killed)
# Settings: 10 µM
row,Compound,growth
1,CC1(C(N)=O)CCC(C(=O)O)C1(C)C (stereo unspecified),105% (inactive)
2,Cc1ccc(/C(C#N)=C/c2ccc3c(c2)OCO3)cc1,94% (inactive)
3,CC(=O)Oc1ccc(Br)cc1C(=O)O,104% (inactive)
4,O=C(c1ccccc1)C1CCC1,99.1% (inactive)
5,C/C(=N\NC(=O)c1ccccc1N)c1ccccc1O,18.2% (inactive)
6,COC(=O)c1cccnc1,92.2% (inactive)
7,CN(C)c1ccc(CNC(C(=O)c2ccccc2)c2ccccc2)cc1 (stereo unspecified),95.9% (inactive)
8,CCCCCC(C)(CC(=O)O)CC(=O)O,103% (inactive)
9,COC(=O)Nc1nc2ccc(C(=O)c3cccs3)cc2[nH]1,13.1% (inactive)
10,N#CC1(Nc2ccc3c4c(cccc24)CC3)CCCCC1,99.6% (inactive)
11,O=C(CS)Nc1ccc2ccccc2c1,114% (inactive)
12,CCOC(=O)C/C(C)=N\O,109% (inactive)
13,CC(O)COc1ccc(-c2ccccc2)cc1 (stereo unspecified),108% (inactive)
14,CC(=O)c1cc2c(cc1F)C(C)(C)CCC2(C)C,104% (inactive)
15,C[C@]12CC[C@@H]3c4ccc(OCC(=O)O)cc4CC[C@H]3[C@@H]1CCC2=O,109% (inactive)
16,O=C(c1ccc(O)cc1)c1ccc(O)cc1,99.9% (inactive)
17,CC[N+](C)(CC)CCO,94.3% (inactive)
18,CC(=O)OC1CC2C(C)(C)OC3CC(=O)OCC32C2CCC3(C)C(=CCC3c3ccoc3)C12C (stereo unspecified),108% (inactive)
19,N#CCCN(CCCN1CCOCC1)CN1C(=O)c2ccccc2C1=O,111% (inactive)

# System: OVCAR-5 ovarian
# Assay: as above
# Settings: 10 µM
row,Compound,growth
1,Nc1nc(N)c2cc(S(=O)(=O)c3cccc(C(F)(F)F)c3)ccc2n1,48% (inactive)
2,CCN(CC)C(=O)/C=C(/C)c1ccccc1,113% (inactive)
3,CCC(O)CC(CC)CO (stereo unspecified),104% (inactive)
4,COc1ccc(OC)c(/C=C2\CCc3ccccc3C2=O)c1,72.9% (inactive)
5,O=C(O)CCCCNC(=O)c1ccccc1,116% (inactive)
6,C/C(=N/NC(N)=O)c1ccco1,100% (inactive)
7,Cc1ccc(CCCC(=O)O)c(C)c1,94.5% (inactive)
8,CC(=O)OCC1OC(OC2=C(CC=C(C)C)C(=O)c3ccccc3C2=O)C(OC(C)=O)C(OC(C)=O)C1OC(C)=O (stereo unspecified),89.7% (inactive)
9,C=CC(O)CCC (stereo unspecified),103% (inactive)
10,COc1cc(C(=O)NC(=S)Nc2ccc3ccccc3c2)cc(OC)c1OC,99.9% (inactive)
11,CCN1C(=O)/C(=C/C=C/N(C)c2ccccc2)SC1=S,102% (inactive)
12,O=[N+]([O-])c1cccc(C(F)(F)F)c1,97% (inactive)
13,CCOc1ccc(/C=N/N=C(N)N)cc1OCC,101% (inactive)
14,CCc1ccc(/C(C#N)=C/C=C/c2ccccc2)cc1,77.7% (inactive)
15,COC(=O)c1ccc(NC(=O)CCl)cc1,96.4% (inactive)
16,CCn1c(=O)n(C)c2c(=O)n(C)c(=O)n(C)c21,108% (inactive)
17,COCCCC/C(=N\OCCN)c1ccc(C(F)(F)F)cc1,92.5% (inactive)
18,O=[N+]([O-])c1cccc2nsnc12,122% (inactive)
19,COc1ccc(NC(=O)CCl)cc1,68.2% (inactive)

row,Compound,growth
1,CC1(C(N)=O)CCC(C(=O)O)C1(C)C (stereo unspecified),98.2% (inactive)
2,Cc1ccc(/C(C#N)=C/c2ccc3c(c2)OCO3)cc1,112% (inactive)
3,O=C(c1ccccc1)C1CCC1,109% (inactive)
4,C/C(=N\NC(=O)c1ccccc1N)c1ccccc1O,52.2% (inactive)
5,COC(=O)c1cccnc1,90.3% (inactive)
6,CN(C)c1ccc(CNC(C(=O)c2ccccc2)c2ccccc2)cc1 (stereo unspecified),110% (inactive)
7,CCCCCC(C)(CC(=O)O)CC(=O)O,97.4% (inactive)
8,COC(=O)Nc1nc2ccc(C(=O)c3cccs3)cc2[nH]1,42.4% (inactive)
9,N#CC1(Nc2ccc3c4c(cccc24)CC3)CCCCC1,110% (inactive)
10,O=C(CS)Nc1ccc2ccccc2c1,102% (inactive)
11,CCOC(=O)C/C(C)=N\O,106% (inactive)
12,CC(O)COc1ccc(-c2ccccc2)cc1 (stereo unspecified),98.9% (inactive)
13,CC(=O)c1cc2c(cc1F)C(C)(C)CCC2(C)C,90.1% (inactive)
14,C[C@]12CC[C@@H]3c4ccc(OCC(=O)O)cc4CC[C@H]3[C@@H]1CCC2=O,107% (inactive)
15,O=C(c1ccc(O)cc1)c1ccc(O)cc1,105% (inactive)
16,CC[N+](C)(CC)CCO,100% (inactive)
17,CC(=O)OC1CC2C(C)(C)OC3CC(=O)OCC32C2CCC3(C)C(=CCC3c3ccoc3)C12C (stereo unspecified),95.9% (inactive)
18,N#CCCN(CCCN1CCOCC1)CN1C(=O)c2ccccc2C1=O,106% (inactive)

# System: SK-OV-3 ovarian
# Assay: as above
# Settings: 10 µM
row,Compound,growth
1,Nc1nc(N)c2cc(S(=O)(=O)c3cccc(C(F)(F)F)c3)ccc2n1,72.8% (inactive)
2,CCN(CC)C(=O)/C=C(/C)c1ccccc1,107% (inactive)
3,CCC(O)CC(CC)CO (stereo unspecified),115% (inactive)
4,COc1ccc(OC)c(/C=C2\CCc3ccccc3C2=O)c1,53% (inactive)
5,O=C(O)CCCCNC(=O)c1ccccc1,97.9% (inactive)
6,C/C(=N/NC(N)=O)c1ccco1,84.1% (inactive)
7,Cc1ccc(CCCC(=O)O)c(C)c1,97.7% (inactive)
8,CC(=O)OCC1OC(OC2=C(CC=C(C)C)C(=O)c3ccccc3C2=O)C(OC(C)=O)C(OC(C)=O)C1OC(C)=O (stereo unspecified),84.4% (inactive)
9,C=CC(O)CCC (stereo unspecified),108% (inactive)
10,CCN1C(=O)/C(=C/C=C/N(C)c2ccccc2)SC1=S,41.3% (inactive)
11,O=[N+]([O-])c1cccc(C(F)(F)F)c1,106% (inactive)
12,CCOc1ccc(/C=N/N=C(N)N)cc1OCC,106% (inactive)
13,COC(=O)c1ccc(NC(=O)CCl)cc1,96.7% (inactive)
14,CCn1c(=O)n(C)c2c(=O)n(C)c(=O)n(C)c21,106% (inactive)
15,COCCCC/C(=N\OCCN)c1ccc(C(F)(F)F)cc1,105% (inactive)
16,O=[N+]([O-])c1cccc2nsnc12,94.1% (inactive)
17,CC(=O)c1ccc(C(C)(C)C)cc1,101% (inactive)
18,COc1ccc(NC(=O)CCl)cc1,87.7% (inactive)

row,Compound,growth
1,CC1(C(N)=O)CCC(C(=O)O)C1(C)C (stereo unspecified),94.4% (inactive)
2,Cc1ccc(/C(C#N)=C/c2ccc3c(c2)OCO3)cc1,82.8% (inactive)
3,CC(=O)Oc1ccc(Br)cc1C(=O)O,98.2% (inactive)
4,O=C(c1ccccc1)C1CCC1,100% (inactive)
5,C/C(=N\NC(=O)c1ccccc1N)c1ccccc1O,58.3% (inactive)
6,COC(=O)c1cccnc1,101% (inactive)
7,CN(C)c1ccc(CNC(C(=O)c2ccccc2)c2ccccc2)cc1 (stereo unspecified),103% (inactive)
8,CCCCCC(C)(CC(=O)O)CC(=O)O,114% (inactive)
9,COC(=O)Nc1nc2ccc(C(=O)c3cccs3)cc2[nH]1,13.3% (inactive)
10,O=C(CS)Nc1ccc2ccccc2c1,108% (inactive)
11,CCOC(=O)C/C(C)=N\O,103% (inactive)
12,CC(O)COc1ccc(-c2ccccc2)cc1 (stereo unspecified),105% (inactive)
13,CC(=O)c1cc2c(cc1F)C(C)(C)CCC2(C)C,105% (inactive)
14,C[C@]12CC[C@@H]3c4ccc(OCC(=O)O)cc4CC[C@H]3[C@@H]1CCC2=O,115% (inactive)
15,O=C(c1ccc(O)cc1)c1ccc(O)cc1,114% (inactive)
16,CC[N+](C)(CC)CCO,103% (inactive)
17,CC(=O)OC1CC2C(C)(C)OC3CC(=O)OCC32C2CCC3(C)C(=CCC3c3ccoc3)C12C (stereo unspecified),108% (inactive)
